Laboratory results taken from PubChem BioAssay (Tox21).
Results filed as inconclusive are left out. Calls of active or inactive are those of the source. Calls follow the shape of the dose curve; as a rule, active = well fitted activation curve with a large enough effect in the signal ratio in the repeat runs (not every such curve was filed as active); inconclusive = weak or mixed curves; inactive = flat fitted curve, though single readings scatter; the % refers to the signal ratio. Where a SMILES comes first, the peptide text is derived from it.

assay: qHTS assay to identify small molecule agonists of the TGF-beta/Smad signaling pathway (AID 1346859); conditions: SBE-bla HEK293T, TGF-beta/Smad beta-lactamase reporter, 5 h; series mostly up to 76.8 µM
From the text: U.S. Tox21 Program National Center for Advancing Translational Sciences [NCATS] NIH Chemical Genomics Center [NCGC] U.S. Environmental Protection Agency [EPA] National Institutes of Environmental Health Sciences [NIEHS] National Toxicology Program [NTP] U.S. Food and Drug Administration [FDA] Tox21 Assay Overview: Transforming growth factor beta (TGF-beta) superfamily consists of a large number of structurally related dimeric proteins that act as hormones or local mediators in regulating a wide range of biological functions. This superfamily includes TGF-betas themselves, the bone morphogenetic proteins (BMPs) and the activins. These ligands induce oligomerization of serine/threonine receptor kinases and phosphorylate the cytoplasmic signaling molecules of Smad protein family. CellSensor SBE-bla HEK 293T cell line (Life Technologies, Carlsbad, CA), responsive to TGF-beta was used to screen Tox21 10K compound library for identification of agonists/antagonists of the Smad signaling pathway. This cell line contains a beta-lactamase reporter gene under control of the Smad binding element (SBE) stably integrated into HEK 293T cells.
Tox21 Assay Protocol Summary: SBE-bla HEK 293T cells were dispensed at 4,000/well in 6 uL of assay medium into black wall/clear-bottom 1536-well plates using a Multidrop Combi (ThermoFisher Scientific, Waltham, MA) dispenser. After the assay plates were incubated at 37 C and 5% CO2 for an overnight, 23 nL of compounds dissolved in DMSO, positive controls or DMSO only was transferred to the assay plate by a Pintool station (Kalypsys, San Diego, CA). The assay plates were incubated at 37 C and 5% CO2 for 5 hr. One uL of LiveBLAzer B/G FRET substrate (Life Technologies) was added using a Flying Reagent Dispenser (Aurora Discovery, San Diego, CA) and the plates were incubated at room temperature for 2 hr. Fluorescence intensity (405 nm excitation, 460 nm and 530 nm emissions) was measured using an Envision plate reader (PerkinElmer, Shelton, CT).
% is scaled to controls: 0 for no effect and ±100 for the full control effect.

SMILES | outcome | activation
O=C(O)[C@H](O)c1ccccc1 | inactive | 
CC(CO)(CO)CO | inactive | 
CC(=O)CCC1=C(C)CCCC1(C)C | inactive | 
CCCCCCCCCOC(=O)CCCCC(=O)OCCCCCCC | inactive | 
CC(C)OC(=O)OCOP(=O)(CO[C@H](C)Cn1cnc2c(N)ncnc21)OCOC(=O)OC(C)C | inactive | 
CC1CC(=O)CC(C)(C)C1 (stereo not given) | inactive | 
CC1(C)Oc2ccc(C#N)cc2[C@@H](N2CCCC2=O)[C@@H]1O | inactive | 
O=C1NC(c2ccccc2)(c2ccccc2)C(=O)N1COP(=O)(O)O | inactive | 
Nc1nc(-c2ccccc2)c(Br)c(=O)[nH]1 | inactive | 
CCCc1ccc(O)cc1 | inactive | 
CCC(C)C(=O)OCCc1ccccc1 (stereo not given) | inactive | 
COC(=O)/C=C\C(=O)O | inactive | 
O=C(NCN1CCOCC1)c1cnccn1 | inactive | 
C=CCN1C[C@H](C(=O)N(CCCN(C)C)C(=O)NCC)C[C@@H]2c3cccc4[nH]cc(c34)C[C@H]21 | inactive | 
COc1c2occc2c(OC)c2c(=O)cc(C)oc12 | inactive | 
CC(C)C[C@@H]1[C@H](c2ccccc2)OC(=O)N1CCCN1CCCCCC1 | inactive | 
CC(C)NC(=O)c1ccc(C=O)cc1 | inactive | 
CCO | inactive | 
CC(=O)OC1CCCCC1C(C)(C)C (stereo not given) | inactive | 
CC(=O)N[C@@H](CO)C(=O)N[C@@H](CC(=O)O)C(=O)N[C@@H](CCCCN)C(=O)N1CCC[C@H]1C(=O)O (Ac-SDKP-OH) | inactive | 

SMILES | outcome | activation
CN(C)CCCCl | inactive | 
OCC1CCC(CO)CC1 (stereo not given) | inactive | 
CCCCCC/C=C/C(=O)OC | inactive | 
CCc1occc(=O)c1O | inactive | 
CCC(=O)CC | inactive | 
CCOC(CN1CCN(CC(C)C(=O)c2ccccc2)CC1)c1ccccc1 (stereo not given) |  | -2.36% [at 15.8 µM] (inactive)
c1ccc2c(CC3=NCCN3)cccc2c1 | inactive | 
CC(O)COC(C)(C)C (stereo not given) | inactive | 
CO[C@@]1(NC(=O)Cc2cccs2)C(=O)N2C(C(=O)O)=C(COC(N)=O)CS[C@@H]21 | inactive | 
CC(C)c1ccc(C=O)cc1 | inactive | 
O=NN(CCCl)C(=O)NC1CCCCC1 | inactive | 
CC(C)C1OCCN1CCOC(=O)NCCCCCCNC(=O)OCCN1CCOC1C(C)C (stereo not given) | inactive | 
CCCCSCCCC | inactive | 
O=C(Cl)c1ccccc1[N+](=O)[O-] | inactive | 
Cc1c(N)cccc1Cl | inactive | 
CC/C=C\CCOC(=O)c1ccccc1O | inactive | 
COc1cc(/C=C/C(N)=O)cc(OC)c1OC | inactive | 
CC(S)C(C)S (stereo not given) | inactive | 
Cn1nnc2c(C(N)=O)ncn2c1=O | inactive | 
O=Cc1ccccc1Cl | inactive | 
